This is part of a sample that, as a whole, favours compounds with a hit. Of some 79,000 tested, about 15% had one in any assay. Rule as the data show it: active = growth inhibition above about 70%; inactive = the rest.
Tests used:
[1] = NCI Yeast Anticancer Drug Screen. Data for the rad50 strain (AID 155);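 also: 0% = growth of vehicle-only cultures of the same strain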; settings: S. cerevisiae rad50 strain growth inhibition; at 50.0 µM; active compounds read high
Method in brief: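 Vehicle-treated cultures provide the reference for the growth inhibition reported for compound-exposed, repair-deficient yeast.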

[2] = NCI Yeast Anticancer Drug Screen. Data for the mec2-1 strain (AID 157); settings: S. cerevisiae mec2-1 strain, at 50.0 µM, active compounds read high
Method in brief: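 Readout is yeast growth inhibition, normalised to vehicle-treated controls, in the mec2-1 strain exposed to compound.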

[3] = NCI Yeast Anticancer Drug Screen. Data for the sgs1 mgt1 strain (AID 161);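 also: 0% = growth of cultures given vehicle only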; settings: S. cerevisiae sgs1 mgt1 strain, at 50.0 µM, active compounds read high
Method in brief: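 This yeast growth screen uses a strain with defined DNA-repair lesions; compound-treated growth is compared with vehicle-treated growth.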

[4] = NCI Yeast Anticancer Drug Screen. Data for the cln2 rad14 strain (AID 165);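 also: 0% = growth equal to vehicle treated cultures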; settings: S. cerevisiae cln2 rad14 strain, at 50.0 µM, active compounds read high
Method in brief: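 Relative to vehicle controls, growth inhibition of compound-treated cln2 rad14 yeast was recorded.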

[5] = NCI Yeast Anticancer Drug Screen. Data for the bub3 strain (AID 167); settings: S. cerevisiae bub3 mutant strain, at 50.0 µM, active compounds read high
Method in brief: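 Mutant yeast screening strain plus compound; vehicle-treated cultures serve as the 0% inhibition reference.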

[6] = NCI Yeast Anticancer Drug Screen. Data for the mlh1 rad18 strain (AID 175); settings: S. cerevisiae mlh1 rad18 strain growth inhibition; at 50.0 µM; active compounds read high
Method in brief: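 Test agents were incubated with a yeast strain of defined genotype (DNA damage repair defect). Inhibition of growth was derived by comparison with vehicle-exposed cultures.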

Measured: growth inhibition

O=c1oc2ccccc2c(=O)n1O
inactive: [1] 65.8% | [2] 10.3% | [3] 10.1% | [4] 9.4% | [5] 30.1% | [6] 43.1%

COc1ccc(C(=O)/C=C/c2c[nH]c3ccccc23)c(O)c1
inactive: [1] 15.8% | [2] 9.85% | [3] 26.3% | [4] -43.2% | [5] 9.9% | [6] 22.4%

Brc1cccc(C2ON=C(c3ccccc3)N2C23CC4CC(CC(C4)C2)C3)c1 (stereo not given)
inactive: [1] 2.2% | [2] -7.45% | [3] -1.75% | [4] -14.7% | [5] -7.55% | [6] -7.7%

O=c1c2ncccc2cc2n1CCc1c-2[nH]c2ccccc12
inactive: [1] -15.3% | [2] -15.9% | [3] 6.3% | [4] -4.75% | [5] -1.1% | [6] -0.2%

CN(C)CCCNC(=O)CCNC(=O)c1cc(NC(=O)c2cc(NC(=O)c3cc(NC(=O)c4nc(NC(=O)CCCNC(=O)c5cc(NC(=O)c6cc(NC(=O)c7cc(NC(=O)c8nccn8C)cn7C)cn6C)cn5C)cn4C)cn3C)cn2C)cn1C
inactive: [1] -17.3% | [2] -31.9% | [3] 23.1% | [4] 28.8% | [5] 15.3% | [6] -46.4%

NCCSCCC(=O)O
inactive: [1] -0.25% | [2] -12.1% | [3] -36.9% | [4] 7.3% | [5] -28.4% | [6] -22.6%

N#C/C(=C\c1c(Cl)cccc1Cl)c1ccc([N+](=O)[O-])cc1
inactive: [1] 7.65% | [2] -0.2% | [3] 16% | [4] -4.45% | [5] 48.8% | [6] 5.1%

Cc1ncc([N+](=O)[O-])n1CCNC(=O)CCCCCn1ccnc1[N+](=O)[O-]
inactive: [1] 3.1% | [2] -4.05% | [3] -9.45% | [4] 19.7% | [5] -6.15% | [6] -35.2%

CCCC(CCC)(C(=O)O)C(=O)O
inactive: [1] -10.3% | [2] -25.1% | [3] -12.5% | [4] 27.5% | [5] -17.9% | [6] 11.5%

CC(=O)Nc1ccc2c(c1)C(N1CCCCC1)c1ccccc1-2 (stereo not given)
inactive: [1] -42.2% | [2] -17.8% | [3] 4.2% | [4] -40.1% | [5] -2.6% | [6] -5.4%

NC(=O)Nc1cccc(C(=O)O)c1C(=O)O
inactive: [1] -29.4% | [2] -13.2% | [3] -18.1% | [4] -33.6% | [5] -13.1% | [6] -28.4%

O=C(c1ccncc1)c1c(Cc2ccccc2)ccc2ccccc12
inactive: [1] -0.3% | [2] -0.65% | [3] -9.25% | [4] -4% | [5] 5.45% | [6] -1.35%

C/C(NN(C)C)=C(\C#N)C(=O)/C=C/c1cccs1
inactive: [1] 25.2% | [2] 1.75% | [3] 38.5% | [4] 25.9% | [5] 18.1% | [6] 18.8%

CSc1ccc(C(=C=C=C(c2ccc(SC)s2)c2ccc(SC)s2)c2ccc(SC)s2)s1
inactive: [1] 38.7% | [2] -19.8% | [3] 2.85% | [4] -24.2% | [5] -31.9% | [6] -2.1%

Oc1cccc2c(O)cccc12
inactive: [1] 0.55% | [2] 22.8% | [3] 26.4% | [4] -9.55% | [5] 25.5% | [6] 32.8%

O=c1ccn2c(n1)OC1CC2OC1COC(c1ccccc1)(c1ccccc1)c1ccccc1 (stereo not given)
inactive: [1] -8.8% | [2] 4.15% | [3] 12.2% | [4] -17.4% | [5] 3.6% | [6] 10.3%

CC(=O)Nc1ccc(/C=C/c2ccc(N=C=S)c(S(=O)(=O)O)c2)c(S(=O)(=O)O)c1
inactive: [1] 9.5% | [2] -4.4% | [3] -19% | [4] 10.1% | [5] 1.4% | [6] -13.5%

CCCCCCCCCCO
inactive: [1] -1.6% | [2] 4.6% | [3] -5.15% | [4] 5.45% | [5] 3.2% | [6] -1.6%

COc1cc(C)cc2c(-c3c(OC(C)=O)cc(OC(C)=O)c4c3C[C@H](C)N(C(C)=O)[C@H]4C)cc(-c3cc(-c4c(OC(C)=O)cc(OC(C)=O)c5c4C[C@H](C)N(C(C)=O)[C@H]5C)c4cc(C)cc(OC)c4c3O)c(O)c12
inactive: [1] 41% | [2] 31.5% | [3] 34.5% | [4] 7.65% | [5] -44% | [6] 16.4%

Cc1cc2nc3c(=O)[nH]c(=O)nc-3n(CC(O)C(O)C(O)C(O)CO)c2cc1C (stereo not given)
inactive: [1] 33.5% | [2] 3.2% | [3] -14.4% | [4] 7.05% | [5] -7.7% | [6] 23.2%

O=S(=O)(N1CCCCC1)N1CCCCC1
inactive: [1] 2.3% | [2] -0.85% | [3] 0.85% | [4] 8.85% | [5] 10.2% | [6] -2.4%

COc1ccc2c(c1)CCc1cc(OC)ccc1/[N+]([O-])=[N+]\2[O-]
inactive: [1] -1.2% | [2] 1.25% | [3] 6.8% | [4] -70.8% | [5] -5.1% | [6] 14.8%

O=S(=O)(O)c1ccc(N/N=C/c2ccccc2)cc1
inactive: [1] -9.45% | [2] 12.7% | [3] 12.1% | [4] 5.3% | [5] -10.2% | [6] 14.3%

CCOC(=O)c1ccc(C(=N)N)cc1
inactive: [1] 8.4% | [2] 2.2% | [3] 11% | [4] -15.2% | [5] 11.2% | [6] 5.55%

NC(=O)N/N=C/c1ccccc1O
inactive: [1] 28.8% | [2] 11.2% | [3] 15% | [4] 5.95% | [5] -1.2% | [6] 6.75%

c1ccc2c3c(ccc2c1)Oc1ccc2ccccc2c1C3
inactive: [1] -8.55% | [2] -1.45% | [3] -7.2% | [4] -47.4% | [5] -7.35% | [6] 1%

CN1C(=O)CNS1(=O)=O
inactive: [1] -1.45% | [2] 9.6% | [3] -4.35% | [4] -11.1% | [5] 4.6% | [6] 7.3%

O=[N+]([O-])c1ccc(C(O)(C#CCN2CCCC2)c2ccccc2)cc1 (stereo not given)
inactive: [1] 20.5% | [2] 11.9% | [3] -24.1% | [4] 10.2% | [5] 3.5% | [6] 12.7%

CC(=O)c1ccc(N=NN(C)C)cc1
inactive: [1] 0.2% | [2] 1% | [3] -2.65% | [4] -18.4% | [5] -21.9% | [6] -15.6%

CS/C(=C\c1ccc(C(=O)c2ccc(C)cc2)n1C)S(C)=O (stereo not given)
inactive: [1] 16.6% | [2] 15.2% | [3] 42.4% | [4] 11.1% | [5] -0.7% | [6] 35.5%

O=[N+]([O-])c1cccc2ccc(N/N=C/c3ccccc3O)nc12
inactive: [1] 18.8% | [2] -4.05% | [3] 42.2% | [4] 1.85% | [5] 7.25% | [6] 19.8%

Cc1ccc(NC(=S)N2CCCC2)cc1
inactive: [1] 5.9% | [2] -12.9% | [3] -18.8% | [4] -94.2% | [5] -13.4% | [6] -0.7%

COc1ccc(C(=O)N/N=C/c2c(C)n(C)n(-c3ccccc3)c2=O)cc1
inactive: [1] -54.1% | [2] -18.6% | [3] -61.2% | [4] -6.45% | [5] -52.5% | [6] -48.5%

C1CCC(CCC2CCCC[N-]2)[N-]C1.[I][Co][I] (stereo not given)
inactive: [1] 48.3% | [2] 27.9% | [3] 47% | [4] -3% | [5] 33.7% | [6] 43.5%

C=C(C)COc1ccc(Nc2ccccc2)cc1
inactive: [1] 5.7% | [2] 18.4% | [3] 22% | [4] 6.65% | [5] 2.35% | [6] 34%

CN=C(NC)C(c1ccccc1)c1ccccc1
inactive: [1] -0.5% | [2] -9.7% | [3] -5.7% | [4] -15.8% | [5] -5.8% | [6] -9.3%

CC(C)CN(CC#N)CC(C)C
inactive: [1] -31.8% | [2] -26.9% | [3] -34.5% | [4] 15.1% | [5] -49.1% | [6] -50%

Nc1nc(N)c2[nH]cnc2n1 (tested in a mixture with another compound)
inactive: [1] -25.5% | [2] -17.1% | [3] -31.6% | [4] 11.3% | [5] -41.6% | [6] -12%

COc1ccc(-n2c(CCCC(=O)O)nc3c2C(=O)c2ccccc2C3=O)cc1
inactive: [1] 20.4% | [2] 23.8% | [3] 25.5% | [4] 17.1% | [5] 25.1% | [6] 33.5%

COc1ccccc1NC(=O)CCl
inactive: [1] 17.8% | [2] 24.9% | [3] 24.4% | [4] 18.8% | [5] 28.5% | [6] 36.2%
